{"source": "PubChem BioAssay AID1159580", "about": "(chemical genetic matrix, 2015)", "experiment": "chemical genetic growth profiling, strain panel (AID 1159580);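 note: tested at 20 µM; growth read once vehicle control cultures reached saturation at 30 °C; 1 = growth at the plate median or of vehicle wells; lower values mean less growth of the strain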", "conditions": "S. cerevisiae deletion strains, growth OD", "note": "About 2,000 (36%) of roughly 5,500 compounds were called active. Roughly 18% stayed inconclusive and do not appear here. Some of the results follow. Unmarked numbers belong to inactive results. Cut-off read from the data, not from the text of the source: active = normalized growth mostly below about 0.91 (no sharp cut-off); inconclusive = no clear call, values can overlap the other calls; inactive = mostly above about 0.92."}
{"smiles": "N#Cc1nn(-c2c(Cl)cc(C(F)(F)F)cc2Cl)c(N)c1S(=O)C(F)(F)F", "note": "(stereo not drawn)", "values": [{"measurement": "normalized growth", "setting": "locus YAL021C, strain ccr4, active compounds read low", "result": 0.995}, {"measurement": "normalized growth", "setting": "locus YAL026C, strain drs2, active compounds read low", "result": 0.947}, {"measurement": "normalized growth", "setting": "locus YAL030W, strain snc1, active compounds read low", "result": 0.986}, {"measurement": "normalized growth", "setting": "locus YBL061C, strain skt5, active compounds read low", "result": 0.99}, {"measurement": "normalized growth", "setting": "locus YBR009C, strain hhf1, active compounds read low", "result": "0.895 (active)"}, {"measurement": "normalized growth", "setting": "locus YBR023C, strain chs3, active compounds read low", "result": 1}, {"measurement": "normalized growth", "setting": "locus YBR171W, strain sec66, active compounds read low", "result": 0.961}, {"measurement": "normalized growth", "setting": "locus YBR231C, strain swc5, active compounds read low", "result": 1.01}, {"measurement": "normalized growth", "setting": "locus YBR279W, strain paf1, active compounds read low", "result": 1}, {"measurement": "normalized growth", "setting": "locus YCL011C, strain gbp2, active compounds read low", "result": 0.951}, {"measurement": "normalized growth", "setting": "locus YCL016C, strain dcc1, active compounds read low", "result": 1.04}, {"measurement": "normalized growth", "setting": "locus YCL069W, strain vba3, active compounds read low", "result": 0.998}, {"measurement": "normalized growth", "setting": "locus YCR088W, strain abp1, active compounds read low", "result": 0.993}, {"measurement": "normalized growth", "setting": "locus YDL005C, strain med2, active compounds read low", "result": 0.987}, {"measurement": "normalized growth", "setting": "locus YDL040C, strain nat1, active compounds read low", "result": 0.982}, {"measurement": "normalized growth", "setting": "locus YDR001C, strain nth1, active compounds read low", "result": 0.992}, {"measurement": "normalized growth", "setting": "locus YDR069C, strain doa4, active compounds read low", "result": 0.965}, {"measurement": "normalized growth", "setting": "locus YDR137W, strain rgp1, active compounds read low", "result": "0.576 (active)"}, {"measurement": "normalized growth", "setting": "locus YDR159W, strain sac3, active compounds read low", "result": 0.888}, {"measurement": "normalized growth", "setting": "locus YDR195W, strain ref2", "result": "1.15 [resistant] (active)"}, {"measurement": "normalized growth", "setting": "locus YDR297W, strain sur2, active compounds read low", "result": 0.961}, {"measurement": "normalized growth", "setting": "locus YDR334W, strain swr1, active compounds read low", "result": 0.962}, {"measurement": "normalized growth", "setting": "locus YDR335W, strain msn5, active compounds read low", "result": 1.01}, {"measurement": "normalized growth", "setting": "locus YDR392W, strain spt3, active compounds read low", "result": 0.785}, {"measurement": "normalized growth", "setting": "locus YEL003W, strain gim4, active compounds read low", "result": 0.936}, {"measurement": "normalized growth", "setting": "locus YEL037C, strain rad23, active compounds read low", "result": 0.986}, {"measurement": "normalized growth", "setting": "locus YEL061C, strain CIN8 (second series), active compounds read low", "result": 0.973}, {"measurement": "normalized growth", "setting": "locus YER015W, strain faa2, active compounds read low", "result": 0.955}, {"measurement": "normalized growth", "setting": "locus YER016W, strain bim1, active compounds read low", "result": 1.01}, {"measurement": "normalized growth", "setting": "locus YER111C, strain swi4, active compounds read low", "result": 1.01}, {"measurement": "normalized growth", "setting": "locus YER155C, strain BEM2 (second series), active compounds read low", "result": 1.02}, {"measurement": "normalized growth", "setting": "locus YFR010W, strain ubp6, active compounds read low", "result": 0.939}, {"measurement": "normalized growth", "setting": "locus YGL167C, strain pmr1, active compounds read low", "result": 0.966}, {"measurement": "normalized growth", "setting": "locus YGL173C, strain kem1, active compounds read low", "result": 0.979}, {"measurement": "normalized growth", "setting": "locus YGL227W, strain vid30, active compounds read low", "result": 0.99}, {"measurement": "normalized growth", "setting": "locus YGL240W, strain doc1, active compounds read low", "result": 0.959}, {"measurement": "normalized growth", "setting": "locus YGL253W, strain hxk2, active compounds read low", "result": 0.929}, {"measurement": "normalized growth", "setting": "locus YHR013C, strain ard1, active compounds read low", "result": 1.01}, {"measurement": "normalized growth", "setting": "locus YHR027C, strain rpn1, active compounds read low", "result": 0.968}, {"measurement": "normalized growth", "setting": "locus YHR030C, strain SLT2, active compounds read low", "result": 1.01}, {"measurement": "normalized growth", "setting": "locus YHR079C, strain IRE1, active compounds read low", "result": 1.02}, {"measurement": "normalized growth", "setting": "locus YHR142W, strain chs7, active compounds read low", "result": 0.956}, {"measurement": "normalized growth", "setting": "locus YJL092W, strain hpr5, active compounds read low", "result": 0.992}, {"measurement": "normalized growth", "setting": "locus YJL095W, strain BCK1 (second series), active compounds read low", "result": 0.983}, {"measurement": "normalized growth", "setting": "locus YJL095W, strain BCK1, active compounds read low", "result": 0.991}, {"measurement": "normalized growth", "setting": "locus YJL115W, strain asf1, active compounds read low", "result": 0.99}, {"measurement": "normalized growth", "setting": "locus YJL129C, strain trk1, active compounds read low", "result": 1.01}, {"measurement": "normalized growth", "setting": "locus YJL154C, strain vps35, active compounds read low", "result": 0.978}, {"measurement": "normalized growth", "setting": "locus YJL164C, strain tpk1, active compounds read low", "result": 0.926}, {"measurement": "normalized growth", "setting": "locus YJL166W, strain qcr8, active compounds read low", "result": 0.94}, {"measurement": "normalized growth", "setting": "locus YJR066W, strain TOR1, active compounds read low", "result": 0.962}, {"measurement": "normalized growth", "setting": "locus YKL160W, strain elf1, active compounds read low", "result": 1.03}, {"measurement": "normalized growth", "setting": "locus YKR026C, strain gcn3, active compounds read low", "result": 0.98}, {"measurement": "normalized growth", "setting": "locus YKR091W, strain srl3, active compounds read low", "result": 0.989}, {"measurement": "normalized growth", "setting": "locus YLL001W, strain dnm1, active compounds read low", "result": 0.918}, {"measurement": "normalized growth", "setting": "locus YLL026W, active compounds read low", "result": 0.984}, {"measurement": "normalized growth", "setting": "locus YLL041C, strain sdh2, active compounds read low", "result": 0.996}, {"measurement": "normalized growth", "setting": "locus YLR027C, strain aat2, active compounds read low", "result": 0.955}, {"measurement": "normalized growth", "setting": "locus YLR113W, strain HOG1, active compounds read low", "result": 0.964}, {"measurement": "normalized growth", "setting": "locus YLR221C, strain rsa3, active compounds read low", "result": "0.89 (active)"}, {"measurement": "normalized growth", "setting": "locus YLR258W, strain gsy2, active compounds read low", "result": 1.01}, {"measurement": "normalized growth", "setting": "locus YLR262C, strain YPT6 (second series), active compounds read low", "result": "0.521 (active)"}, {"measurement": "normalized growth", "setting": "locus YLR320W, strain mms22, active compounds read low", "result": 0.907}, {"measurement": "normalized growth", "setting": "locus YLR342W, strain FKS1, active compounds read low", "result": "0.889 (active)"}, {"measurement": "normalized growth", "setting": "locus YLR357W, strain rsc2, active compounds read low", "result": 0.979}, {"measurement": "normalized growth", "setting": "locus YLR370C, strain arc18, active compounds read low", "result": 1.01}, {"measurement": "normalized growth", "setting": "locus YLR384C, strain iki3, active compounds read low", "result": 1.01}, {"measurement": "normalized growth", "setting": "locus YML120C, strain ndi1, active compounds read low", "result": "0.909 (active)"}, {"measurement": "normalized growth", "setting": "locus YMR058W, strain fet3, active compounds read low", "result": 0.952}, {"measurement": "normalized growth", "setting": "locus YMR125W, strain sto1, active compounds read low", "result": 1.03}, {"measurement": "normalized growth", "setting": "locus YMR129W, active compounds read low", "result": 1.01}, {"measurement": "normalized growth", "setting": "locus YMR205C, strain PFK2, active compounds read low", "result": 0.981}, {"measurement": "normalized growth", "setting": "locus YMR231W, strain pep5, active compounds read low", "result": 0.998}, {"measurement": "normalized growth", "setting": "locus YNL071W, strain lat1, active compounds read low", "result": 0.978}, {"measurement": "normalized growth", "setting": "locus YNL183C, strain NPR1, active compounds read low", "result": 0.951}, {"measurement": "normalized growth", "setting": "locus YNL209W, strain ssb2, active compounds read low", "result": 0.995}, {"measurement": "normalized growth", "setting": "locus YNL248C, strain rpa49, active compounds read low", "result": 1.01}, {"measurement": "normalized growth", "setting": "locus YNL322C, strain KRE1 (second series), active compounds read low", "result": 1}, {"measurement": "normalized growth", "setting": "locus YNR049C, strain mso1, active compounds read low", "result": 1}, {"measurement": "normalized growth", "setting": "locus YOR001W, strain rrp6, active compounds read low", "result": 0.901}, {"measurement": "normalized growth", "setting": "locus YOR070C, strain gyp1, active compounds read low", "result": 1}, {"measurement": "normalized growth", "setting": "locus YOR080W, strain dia2, active compounds read low", "result": 0.991}, {"measurement": "normalized growth", "setting": "locus YOR083W, strain WHI5, active compounds read low", "result": 0.941}, {"measurement": "normalized growth", "setting": "locus YOR106W, strain vam3, active compounds read low", "result": 0.981}, {"measurement": "normalized growth", "setting": "locus YOR231W, strain MKK1, active compounds read low", "result": 1}, {"measurement": "normalized growth", "setting": "locus YOR265W, strain rbl2, active compounds read low", "result": 0.967}, {"measurement": "normalized growth", "setting": "locus YOR270C, strain vph1, active compounds read low", "result": 0.794}, {"measurement": "normalized growth", "setting": "locus YOR290C, strain snf2, active compounds read low", "result": 1.02}, {"measurement": "normalized growth", "setting": "locus YPL051W, strain arl3, active compounds read low", "result": 1.04}, {"measurement": "normalized growth", "setting": "locus YPL078C, strain atp4, active compounds read low", "result": 0.99}, {"measurement": "normalized growth", "setting": "locus YPL106C, strain sse1, active compounds read low", "result": 1.15}, {"measurement": "normalized growth", "setting": "locus YPL240C, strain hsp82, active compounds read low", "result": 0.996}, {"measurement": "normalized growth", "setting": "locus YPL256C, strain CLN2, active compounds read low", "result": 1.04}]}
